Screening results as filed in PubChem BioAssay.
TDP1 cell noCPT = qHTS for Inhibitors of human tyrosyl-DNA phosphodiesterase 1 (TDP1): qHTS in cells in absence of CPT | DT40 Tdp1-/- hTDP1 cells, no CPT, ATP luminescence, 48 h | Potency, µM (titrated, usually from 46.2 µM), inactives show top-dose activity change, negative = growth inhibition, actives largely listed as inhibitors | 420,000 tested, 15% active | AID 686978, 2013; also: potency is read from the fitted curve at half-maximal effect; nearly all actives have a fitted effect of over 55% in size
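Stably hTDP1-transfected Tdp1-null chicken DT40 cells were treated with library compounds minus camptothecin and grown for at least 48 hr at 37 °C, after which cellular ATP was quantified by luminescence.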
IL-1B inflam inh = blocks inflammasome-driven IL-1 beta release; THP-1 LPS/ATP IL-1B secretion, AlphaLISA, 16 h; hits give low values; activity change, % at 57.5 µM; 360,000 tested, 4.7% active; in the data active = activity change below about -50%; inconclusive = mostly about -30% to -49%
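Secreted IL-1B measured by AlphaLISA bead assay after 16 h compound exposure of THP-1 cells; compounds (final up to 57.5 uM) added 1 h before LPS (250 ng/mL) and ATP (1.25 mM) stimulation; lower signal means less secretion.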
ALOX12 inh = ALOX12 (human) lipoxygenase inhibition; Potency, µM (titrated, usually from 108 µM), for inactives: at the highest dose activity change, negative = inhibition, usual class: inhibitors; purified 12hLO, xylenol orange hydroperoxide absorbance; 580,000 tested, 1.1% active; P18054; also: potency is read from the fitted curve at half-maximal effect
Target sequence (P18054 whole entry, looked up): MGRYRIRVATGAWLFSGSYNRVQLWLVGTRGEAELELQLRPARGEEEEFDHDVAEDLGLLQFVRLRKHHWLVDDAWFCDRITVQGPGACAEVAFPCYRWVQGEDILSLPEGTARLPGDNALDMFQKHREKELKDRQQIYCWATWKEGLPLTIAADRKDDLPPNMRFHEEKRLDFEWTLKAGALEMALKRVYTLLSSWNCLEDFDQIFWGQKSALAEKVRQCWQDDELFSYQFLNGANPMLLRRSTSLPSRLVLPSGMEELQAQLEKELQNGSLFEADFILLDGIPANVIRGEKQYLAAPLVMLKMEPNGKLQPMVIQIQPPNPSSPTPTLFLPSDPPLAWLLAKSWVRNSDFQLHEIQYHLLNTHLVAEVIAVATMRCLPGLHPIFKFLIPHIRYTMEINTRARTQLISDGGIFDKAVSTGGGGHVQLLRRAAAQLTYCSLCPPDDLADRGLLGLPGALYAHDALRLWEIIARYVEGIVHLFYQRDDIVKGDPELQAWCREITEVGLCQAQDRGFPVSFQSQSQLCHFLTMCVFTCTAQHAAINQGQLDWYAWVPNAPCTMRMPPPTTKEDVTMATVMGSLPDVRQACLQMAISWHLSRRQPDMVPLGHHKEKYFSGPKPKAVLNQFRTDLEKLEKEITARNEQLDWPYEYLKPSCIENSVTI
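Purified human 12hLO (150 nM final) in 25 mM Hepes, 0.01% Triton X-100, pH 7.0 was preincubated 15 min at room temperature with compound. Then 40 uM arachidonic acid was added, 30 min. Hydroperoxide was read by Fe-XO absorbance ratio 573/405 nm.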
HT1080-NT tox = kills 2HG-producing HT-1080-NT fibrosarcoma cells; HT-1080-NT fibrosarcoma viability, CellTiter-Glo ATP luminescence, 48 h; Potency, µM (top dose mostly 46.1 µM), for the others: at the highest dose activity, negative = less viability, hits mostly cytotoxic; 360,000 tested, 1.6% active;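 also: NT is the 2HG producing partner of a matched IDH1 knockdown line; potency is read from the fitted curve at half-maximal effect; 0% = DMSO-treated cells and -100% = media-only wells without cells; nearly all actives have a fitted effect of over 55% in size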
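Viability by CellTiter-Glo luminescence after 48 h compound exposure at 37C of HT-1080-NT cells (750/well, RPMI, 5% FBS). % activity scaled between DMSO wells and medium-only wells, then curve-fitted and categorized by curve class.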
TDP1 cell CPT = growth inhibition of DT40 Tdp1-/-;hTDP1 cells with camptothecin (screen for TDP1 inhibitors); chicken DT40 Tdp1-/-;hTDP1 cells + 20 nM CPT, ATP luminescence, 48 h; Potency, µM (doses to about 46.2 µM), without a hit: at the highest dose activity change, negative = growth inhibition, usual class: inhibitors; 420,000 tested, 12% active; AID 686979; also: potency is read from the fitted curve at half-maximal effect; nearly all actives have a fitted effect of over 55% in size
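Chicken DT40 Tdp1-/- cells complemented with human TDP1, 400 cells/well, exposed to compounds plus 20 nM camptothecin for at least 48 h at 37 C; viability read as ATP content by CellTiter-Glo luminescence.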
HT1080 IDH1KD tx = toxicity to HT-1080 IDH1 knockdown cells (counter line); HT-1080 IDH1 knockdown viability, ATP luminescence, 48 h; Potency, µM (series often up to 46.1 µM), for inactives: at the top dose activity, negative = toxicity, actives largely listed as cytotoxic; 360,000 tested, 2% active;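 also: potency is read from the fitted curve at half-maximal effect; 0% = DMSO wells and -100% = cell-free medium wells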
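Using the IDH1-knockdown HT-1080 line run in the same batch and compound series as the NT line, viability after 48 h at 37 °C was determined by CellTiter-Glo luminescence and expressed as % activity.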
* hit, by the source's call; ? = inconclusive; / = not tested or not shown; [ ] = dose if it differs, or a comment. This excerpt belongs to a sample that is enriched for hits. Unless noted, calls follow the shape of the dose curve; as a rule, active = well fitted curve in the direction sought with a large enough effect; inconclusive = small, poorly fitted or top-dose-only effect, or another doubt; inactive = no such curve, though single readings can be large; an effect the other way counts as inactive or inconclusive. Unless noted, % is scaled to controls: 0 for no effect and ±100 for the full control effect.

SMILES	TDP1 cell noCPT	IL-1B inflam inh	ALOX12 inh	HT1080-NT tox	TDP1 cell CPT	HT1080 IDH1KD tx
O=C(Nc1c(F)cccc1F)c1ccc2c(c1)CCN2S(=O)(=O)c1ccccc1	-7%	-67*	50%	-4%	?	-29%
Cn1c(Sc2ncnc3sccc23)nnc1-c1ccc(F)cc1	/	/	-9%	/	/	/
CCN(Cc1ccc(OC)c(F)c1)C(=O)CCl	4.1µM*	-96*	-2%	18µM*	4.1µM*	16µM*
CC1Cc2cc(S(=O)(=O)NCCc3ccc(Cl)cc3)ccc2N1C(=O)C1CCC1 (stereo unspecified)	18µM*	/	-28%	/	?	/
Cc1ccc(N(CCCC(=O)Nc2ccccc2Br)S(C)(=O)=O)cc1	/	/	11%	/	/	/
Cc1ccc(C(c2nnnn2C2CCCCC2)N2CCN3CCCC3C2)cc1 (stereo unspecified)	-25%	-15	1%	10%	?	-6%
Cc1c(Cl)cccc1NC(=O)Nc1nnc(N(C)C2CCCCC2)s1	16µM*	/	?	/	15µM*	/
COc1ccc(-c2cc(N3CCCN(C(=O)C4(c5ccc(OC)cc5)CC4)CC3)n[nH]2)cc1	/	/	22%	/	/	/
O=C(Sc1ccccc1)c1cccc(Cn2cc(C(F)(F)F)ccc2=O)c1	16µM*	-12	375%	18µM*	18µM*	23µM*
CCOC(=O)C1CCCN(C(=O)Cn2ncn3nc(-c4cccs4)cc3c2=O)C1 (stereo unspecified)	/	/	6%	/	/	/
CC(C)N1CCN(Cc2ccc(-c3ccccc3)cc2)CC1CCO (stereo unspecified)	?	-15	-22%	?	2%	?
COc1ccc(C(=O)NCC(c2cccnc2)N2CCN(c3ccc(F)cc3)CC2)cc1 (stereo unspecified)	10µM*	/	-24%	/	15µM*	/
Cc1c(Cl)cccc1NC(=O)Cn1nnc2sc3c(c2c1=O)CCCC3	3%	/	-13%	/	-9%	/
O=C(Nc1ccc(C(F)(F)F)oc1=O)c1ccc(Cl)cc1	/	/	-44%	/	/	/
O=C(Nc1cc(C(F)(F)F)cc(C(F)(F)F)c1)c1ccc(Cn2cc(C(F)(F)F)ccc2=O)cc1	16µM*	29	0%	-12%	21µM*	-22%
CSc1cccc(NC(=O)C2CCN(C(=O)c3ccccc3C)CC2)c1	21µM*	?	0%	-23%	18µM*	-2%
Cc1ccc(NC(=O)CSc2ccc(-c3ccccn3)nn2)cc1F	12µM*	108	13%	-5%	16µM*	-28%
O=c1cc(-c2ccccc2Cl)oc2cccc(O)c12	-13%	15	40%	12%	0%	13%
Cc1cccn2c(CN(C)CCc3cnn(C)c3)c(C(=O)N(C)CCc3ccccc3)nc12	/	/	0%	/	/	/
Cc1ccc(-c2cc(C(F)(F)F)n3nc(C(=O)N4CCN5CCCC5C4)cc3n2)cc1 (stereo unspecified)	?	-62*	-9%	?	?	?
Cc1cccc(-c2nc3ccccc3c(C)c2C#N)c1	/	/	-4%	/	/	/
CCC(C)NC(=O)Cc1ccc(-c2ccccc2)cc1 (stereo unspecified)	21µM*	-8	-6%	-5%	?	1%
CCOc1ccc(N(CC)C(=O)C(=O)c2c(C)n(C)c3ccccc23)cc1	/	/	-7%	/	/	/
COc1cc(/C=C/C(=O)Nc2ccc(S(=O)(=O)Nc3onc(C)c3C)cc2)cc(OC)c1OC	-2%	-12	195%	2%	9%	5%
CCOC(=O)c1c(NC(=O)c2ccc(S(=O)(=O)N3CCC(C)CC3)cc2)sc2c1CCN(C(C)C)C2	15µM*	/	-10%	/	23µM*	/
SMILES	TDP1 cell noCPT	IL-1B inflam inh	ALOX12 inh	HT1080-NT tox	TDP1 cell CPT	HT1080 IDH1KD tx
O=c1[nH]c(/C(=N\O)c2ccccc2)no1	15µM*	-17	64%	-6%	?	-4%
COc1ccc(OC)c(NC(=O)c2cc3oc4ccccc4c3cc2O)c1	16µM*	31	0%	?	?	?
c1coc(-c2cnc3ccccc3n2)c1	-2%	-11	40µM*	5%	23%	13%
Cc1cc(Cl)ccc1OCCCC(=O)NCCN1C(=O)S/C(=C\c2cccnc2)C1=O	16µM*	-54*	-20%	-28%	?	?
CCn1cc(-c2cc(C(=O)OC)c3ccccc3n2)c(C)n1	/	/	28%	/	/	/
CC(C)C1CCN(C(=O)C2CCC(=O)N(CCc3ccc(Cl)cc3)C2)CC1 (stereo unspecified)	?	-26	9%	0%	?	-1%
